Reference: PubChem BioAssay (NCATS)
Results filed as inconclusive are left out. Unmarked numbers belong to inactive results. Calls of active or inactive are those of the source. The call rests on the fitted dose curve; in most records, active means well fitted cell-killing curve with a large enough effect; inconclusive means small, poorly fitted or top-dose-only effect, or effect the other way; inactive means no such curve, though single readings can be large or run the other way.

Test: qHTS of pediatric cancer cell lines to identify multiple opportunities for drug repurposing: Confirmatory screen for NB1643 cells (AID 1347109); further: nearly all actives have a fitted effect of over 45% in size
Details: NB1643 neuroblastoma cell viability; series mostly up to 45.9 µM; activity change, negative = cytotoxic: at the top concentration
From the text: Drug repurposing or repositioning has been offered as a strategy for drug development in oncology programs. This approach has special potential for childhood cancers and other rare or orphan diseases, where the expected return on new drug development has been a disincentive to pharmaceuticals.
In this project we exploit the poly-pharmacology of drugs to discover new indications via phenotypic screening of a panel of 19 well-characterized cell lines derived from solid tumors seen in children and adolescents. The goal is to identify approved drugs with previously unrecognized anticancer properties that has the potential to reveal new mechanisms and biological processes involved in carcinogenesis or drug resistance. We employed a titration-based paradigm (quantitative high-throughput screening or qHTS), where all compounds were tested at multiple concentrations for their effect on cell viability. Concentration-response curves (CRCs) were derived directly from the primary screen, and both potency and efficacy values were used to identify compounds with robust bioactivity profiles. We screened the NIH Chemical Genomics Center (NCGC) Pharmaceutical Collection (NPC) and Mechanism Interrogation Plate (MIPE) small molecule collections of approved and investigational compounds against these cell lines; and measured metabolically active cells after 48 hours of compound treatment as a proxy for cell viability.
Assay Submitter: Nathalia J. Martinez, National Center for Advancing Translational Sciences, National Institutes of Health, Rockville, MD, USA; email: natalia.martinez@nih.gov
[1] Shen, M et al. Quantitative high-throughput phenotypic screening of pediatric cancer cell lines identifies multiple opportunities for drug repurposing. Oncotarget 2017 Dec 19;9(4):4758-4772. PMID 29435139.
The cells were obtained from University of North Carolina (UNC), Pediatric Preclinical Testing Program (PPT), and Coriell Institute (CI).
qHTS cell viability assay:
Cells were assayed in growth media at a density of 500-1,000 cells/well. Five microliters of cells were dispensed into 1,536-well, white, solid-bottom, TC-treated plates (Greiner Bio One) using a multidrop dispenser and incubated at 37 degrees C, 5% CO2, under a humidified atmosphere for 5 hours. Twenty-three nanoliters of compounds and controls (neutral control DMSO or positive control bortezomib at final concentration of 2.3 µM) were subsequently transferred by Kalypsys pintool. For primary screens, the MIPE collection was tested at 11-point dilutions (final concentrations range from 0.78 nM to 46 µM) and the NPC collection at 8-point dilutions (final concentrations range from 0.59 nM to 46 µM). Compounds tested in follow-up screens were assayed at 11-point dilutions. Cells were incubated for 48 hours, followed by addition of 3 µL of CellTiter-Glo (Promega). After a 15 min incubation at room temperature, samples were analyzed for luminescence intensity using a ViewLux High-throughput CCD imager equipped with clear filters.
Potency means the concentration at half of the fitted maximal effect.

SMILES	Potency	activity change, negative = cytotoxic
CN(C)C(=S)SSC(=S)N(C)C	1310 nM (active)	–
CCc1ccc(C2CCNCC2)cc1	–	-0.325%
CC[n+]1c(-c2ccccc2)c2cc(N)ccc2c2ccc(N)cc21	11700 nM (active)	–
COC(=O)C1=CCCN(C)C1	–	7.46%
COc1ccc2c(C(=O)c3ccc(Cl)cc3)c(C)n(CC(=O)O)c2c1	–	-4.9%
CCCCCCCCC(=O)NCc1ccc(O)c(OC)c1	–	-12.4%
Cc1ccc([N+](=O)[O-])[c]2c1[O][Hg]2	737 nM (active)	–
CN1[C@@H]2CC[C@H]1CC(OC(=O)c1cc(Cl)cc(Cl)c1)C2 (some centres not stated)	–	-18.1%
C[C@@H]1O[C@@H](O[C@@H]2C=C3CC[C@@H]4[C@H](CC[C@]5(C)[C@@H](c6ccc(=O)oc6)CC[C@]45O)[C@@]3(C)CC2)[C@H](O)[C@H](O)[C@H]1O	82.7 nM (active)	–
CCCCCCCCCCCC[N+](C)(C)CCOc1ccccc1	11700 nM (active)	–
ClC1=C(Cl)C2(Cl)C(CBr)CC1(Cl)C2(Cl)Cl (configuration not stated)	–	7.11%
CC1Sc2c(C(=O)O)c(=O)c3cc(F)c(N4CCNCC4)cc3n21 (configuration not stated)	–	-9.18%
